Assay [1] is described as follows: Nuclear factor erythroid 2-related factor 2/antioxidant responsive element (Nrf2/ARE) small molecule agonists: luciferase reporter gene qHTS assay in human keratinocytes (AID 1919969). Note: nearly all actives have a fitted effect of over 35% in size.
Assay [2] has as its target Gonadotropin-releasing hormone receptor (Homo sapiens) (UniProt P30968). Description: Human gonadotropin-releasing hormone receptor (GnRHR) small molecule agonists, calcium flux assay in GnRHR-HEK293 cells (AID 1920063). Note: nearly all actives have a fitted effect of over 35% in size. The gist of the method:
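We seeded human GnRHR-expressing HEK293 cells for 18 hours, loaded them with calcium dye for an hour at 37 C, added test compounds, and recorded fluorescence intensity kinetically for three minutes.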

In assay [3] the target is KiSS-1 receptor (Homo sapiens) (UniProt Q969F8). The assay can be described thus: Human kisspeptin (KISS1R) small molecule agonists, calcium flux assay in KISS1R-HEK293 cells (AID 1920064; active = well fitted activation curve with a large enough effect in the repeat runs). Summed up:
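Kinetic calcium assay, 1 s sampling over 3 min at Ex/Em 480/540, in HEK293 cells engineered with human KISS1R; compounds delivered in DMSO after 1 h dye loading.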

The nature of assay [4]: G protein-coupled receptor (GPCR) small molecule agonists, calcium flux assay: HEK293 wild type cell line counter screen (AID 1920065). The gist of the method:
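Calcium-sensitive dye, loaded 1 h at 37 C into cells cultured 18 h, reports compound-evoked calcium release as fluorescence (Ex/Em 480/540), measured over 3 min. Agonist mode; 15-point titrations, triplicate.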

The nature of assay [5]: p53 small molecule agonists, cell-based qHTS assay with human liver microsomes (AID 1963577). The gist of the method:
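Compounds act here after metabolic activation: human liver microsomes and NADPH, both at 0.5 mg/mL final, were co-added to p53RE-bla cells. Incubation ran 16 h at 37 C, followed by LiveBLAzer detection.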

Assay [6] is described as follows: p53 small molecule agonists, cell-based qHTS assay with rat liver microsomes (AID 1963578). The gist of the method: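 Read-out is beta-lactamase reporter fluorescence (LiveBLAzer, 2 h, room temperature, dark) in p53RE-bla cells treated 16 h at 37 C with compound, rat liver microsomes and NADPH, both 0.5 mg/mL final.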
Assay [7] can be described thus: p53 small molecule agonists, cell-based qHTS assay with human liver microsomes: qHTS cell viability counter screen (AID 1963579). Note: nearly all actives have a fitted effect of over 45% in size. The gist of the method: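 Cells carrying the p53 response-element beta-lactamase reporter are treated for 16 h at 37 C with test compounds in the presence of human liver microsomes and NADPH (both 0.5 mg/mL final); ATP-based CellTiter-Glo luminescence then reports viability.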

The nature of assay [8]: p53 small molecule agonists, cell-based qHTS assay with rat liver microsomes: qHTS cell viability counter screen (AID 1963580). Note: nearly all actives have a fitted effect of over 45% in size. Summed up: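 p53RE-bla HCT-116 cells (4,000/well) rested 5 h at 37 C, then given Tox21 compounds in DMSO with rat liver microsomes (0.5 mg/mL final) plus NADPH (0.5 mg/mL final) for 16 h at 37 C. Viability read by CellTiter-Glo luminescence after 30 min at room temperature.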

Assay [9] is described as follows: p53 small molecule agonists, cell-based qHTS assay: qHTS cell viability counter screen (AID 1963581). Note: nearly all actives have a fitted effect of over 45% in size. The gist of the method: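 Following 5 h attachment, HCT-116 p53RE-bla cells took up compound for 16 h at 37 C; the reporter was read with B/G FRET substrate (2 h RT), and viability then via CellTiter-Glo ATP luminescence.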
The nature of assay [10]: p53 small molecule agonists, cell-based qHTS assay (AID 1963582; active = well fitted activation curve with a large enough effect in the signal ratio in the repeat runs, not every such curve was filed as active; the % refers to the signal ratio; note: potency is the fitted concentration of half-maximal effect). The gist of the method: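 In this cell-based concentration-response screen, a p53 response element drives beta-lactamase; cells received DMSO-borne compounds after 5 h culture and were incubated a further 16 h before FRET substrate development.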
The target in assay [11] is Muscarinic acetylcholine receptor M1 (Homo sapiens) (UniProt P11229). The assay can be described thus: Cholinergic receptor muscarinic 1 (CHRM1) small molecule antagonists, cell-based qHTS assay (AID 1963588). Note: nearly all actives have a fitted effect of over 40% in size. Summed up: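 CHRM1-CHO calcium-flux assay, antagonist mode. Cells were seeded 18 h, dye-loaded 1 h at 37 C and given compound for 5 min at RT, then acetylcholine was added at 50nM. FDSS fluorescence was read 3 min; 15 concentrations, three runs.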

For assay [12] the target is unchanged. The assay can be described thus: Cholinergic receptor muscarinic 1 (CHRM1) small molecule agonists, cell-based qHTS assay (AID 1963589). Note: nearly all actives have a fitted effect of over 35% in size. The gist of the method: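 Measures agonist-induced intracellular calcium rise. Stable human CHRM1 CHO line, 1 h dye load at 37 C, compounds from DMSO, kinetic fluorescence read.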
Assay [13] can be described thus: cAMP Responsive Elements (CRE) small molecule antagonists, cell-based qHTS assay (AID 1963591; active = well fitted inhibition curve with a large enough effect in the signal ratio in the repeat runs, not every such curve was filed as active; the % refers to the signal ratio). The gist of the method:
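HEK293T cells carrying a CRE-driven beta-lactamase reporter receive compound and NKH477 (0.25 uM final) for 3 h. Fluorescence from LiveBLAzer B/G FRET substrate is read after 2 h at room temperature.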

Assay [14] deals with Beta-2 adrenergic receptor (Homo sapiens) (UniProt P07550). The assay can be described thus: Adrenergic beta2 receptor (ADRB2) small molecule antagonists, cell-based qHTS assay (AID 1963592). Note: series mostly up to about 92 µM; nearly all actives have a fitted effect of over 50% in size. Summed up: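 Cells (CHO, stable ADRB2 overexpression) incubated 18-20hr at 37C; compounds added from DMSO; agonist mix (1nM isoproterenol, 100uM IBMX, 25uM Ro-20-1724) added; 0.5hr RT; d2-cAMP and anti-cAMP-cryptate added; 1hr RT; 665/615 nm read.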

Assay [15] shares this target. The assay can be described thus: Adrenergic beta2 receptor (ADRB2) small molecule agonists, cell-based qHTS assay (AID 1963593).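 Note: CHO cells stably overexpressing human ADRB2.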 The gist of the method: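 CHO cells stably over-expressing ADRB2 were plated overnight at 37C, then dosed with compounds plus a stimulation mix containing 100uM IBMX and 25uM Ro-20-1724 for 0.5hr at room temperature. cAMP was measured by HTRF competition, 1hr.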

Assay [16] has as its target D(2) dopamine receptor (Homo sapiens) (UniProt P14416). Description: Dopamine D2 receptor (DRD2) small molecule agonists, cell-based qHTS assay (AID 1963594). Note: nearly all actives have a fitted effect of over 35% in size. Summed up:
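HEK293 cells stably expressing DRD2 were cultured 24 h at 37 C, then given Ro20-1724 (0.1 mM final) and compounds for 10 min at room temperature. NKH477 (200nM) was then added for 30 min. cAMP was read by HTRF.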

For assay [17] the target is unchanged. The assay can be described thus: Dopamine D2 receptor (DRD2) small molecule antagonists, cell-based qHTS assay (AID 1963595; active = well fitted inhibition curve with a large enough effect in the signal ratio in the repeat runs, with a control signal flat; the % refers to the signal ratio). The gist of the method:
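In this cell-based antagonist screen, compounds act for 10 min at room temperature before a 30 min challenge with 12 nM quinpirole and 200 nM NKH477. cAMP is quantified by HTRF competition in DRD2-HEK293 cells containing 0.1 mM Ro20-1724.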

Assay [18] has as its target 5-hydroxytryptamine receptor 2A (Homo sapiens) (UniProt P28223). Description: 5-hydroxytryptamine receptor 2A (HTR2A) small molecule antagonists, cell-based qHTS assay (AID 1963586). Note: nearly all actives have a fitted effect of over 45% in size. The gist of the method: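 Antagonist-mode intracellular calcium assay: DOI (4 nM) added after 5 min compound pre-incubation at room temperature to dye-loaded HTR2A-CHO cells. Fluorescence followed for 3 min, sampled every second.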

For assay [19] the target is unchanged. Description: 5-hydroxytryptamine receptor 2A (HTR2A) small molecule agonists, cell-based qHTS assay (AID 1963587). Note: nearly all actives have a fitted effect of over 30% in size. The gist of the method:
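HTR2A-CHO cells, plated 18 h at 37 C/5% CO2, dye-loaded 1 h at 37 C; compounds in DMSO added by pin tool (agonist mode). Intracellular calcium flux read as kinetic fluorescence on FDSS over 2 min at 1 s intervals.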

Assay [20] is described as follows: cAMP Responsive Elements (CRE) small molecule agonists, cell-based qHTS assay (AID 1963590). Summed up: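 A CRE-responsive beta-lactamase reporter in HEK 293T cells was used. Treatment ran 3 h at 37 C; detection used LiveBLAzer B/G FRET substrate for 2 h at room temperature.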

Values without a mark were called inactive. Inconclusive results are not listed. Active and inactive are the calls of the source. Unless noted, calls come from the whole dose curve.

Chain of KiSS-1 receptor (Homo sapiens) (Q969F8 whole entry, looked up): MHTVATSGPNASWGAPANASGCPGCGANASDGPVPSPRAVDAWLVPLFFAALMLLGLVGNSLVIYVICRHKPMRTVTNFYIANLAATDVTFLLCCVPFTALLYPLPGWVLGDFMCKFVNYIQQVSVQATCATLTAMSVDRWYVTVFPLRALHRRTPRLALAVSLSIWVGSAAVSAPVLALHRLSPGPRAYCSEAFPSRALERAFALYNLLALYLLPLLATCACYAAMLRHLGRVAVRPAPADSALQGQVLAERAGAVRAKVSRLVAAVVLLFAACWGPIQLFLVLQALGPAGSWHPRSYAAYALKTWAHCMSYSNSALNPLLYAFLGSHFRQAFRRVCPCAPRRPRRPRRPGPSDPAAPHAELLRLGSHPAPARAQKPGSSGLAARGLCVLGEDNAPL
Chain of 5-hydroxytryptamine receptor 2A (Homo sapiens) (P28223 whole entry, looked up): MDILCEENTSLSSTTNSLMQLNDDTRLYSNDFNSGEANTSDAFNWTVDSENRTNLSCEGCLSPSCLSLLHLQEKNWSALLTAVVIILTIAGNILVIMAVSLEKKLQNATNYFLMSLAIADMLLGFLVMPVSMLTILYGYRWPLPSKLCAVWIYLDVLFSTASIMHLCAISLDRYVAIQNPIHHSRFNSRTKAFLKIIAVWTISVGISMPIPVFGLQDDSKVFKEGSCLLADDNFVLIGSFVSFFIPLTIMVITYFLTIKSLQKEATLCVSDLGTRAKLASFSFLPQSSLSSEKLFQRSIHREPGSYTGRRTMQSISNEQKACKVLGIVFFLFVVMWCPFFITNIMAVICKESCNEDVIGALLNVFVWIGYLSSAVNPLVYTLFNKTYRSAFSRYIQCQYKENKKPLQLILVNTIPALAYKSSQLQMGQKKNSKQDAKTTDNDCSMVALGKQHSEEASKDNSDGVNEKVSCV
Chain of D(2) dopamine receptor (Homo sapiens) (P14416 whole entry, looked up): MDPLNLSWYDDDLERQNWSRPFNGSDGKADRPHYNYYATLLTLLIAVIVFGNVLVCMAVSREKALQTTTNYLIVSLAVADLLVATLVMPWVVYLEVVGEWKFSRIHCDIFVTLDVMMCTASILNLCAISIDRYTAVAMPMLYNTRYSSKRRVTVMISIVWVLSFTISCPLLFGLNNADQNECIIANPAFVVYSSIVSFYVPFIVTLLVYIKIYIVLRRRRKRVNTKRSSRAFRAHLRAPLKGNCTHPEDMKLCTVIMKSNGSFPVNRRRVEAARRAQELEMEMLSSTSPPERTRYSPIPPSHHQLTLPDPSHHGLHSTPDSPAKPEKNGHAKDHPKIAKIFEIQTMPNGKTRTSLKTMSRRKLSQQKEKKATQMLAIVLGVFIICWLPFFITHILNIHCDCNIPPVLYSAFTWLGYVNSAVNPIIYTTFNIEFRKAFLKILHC
Chain of Gonadotropin-releasing hormone receptor (Homo sapiens) (P30968 whole entry, looked up): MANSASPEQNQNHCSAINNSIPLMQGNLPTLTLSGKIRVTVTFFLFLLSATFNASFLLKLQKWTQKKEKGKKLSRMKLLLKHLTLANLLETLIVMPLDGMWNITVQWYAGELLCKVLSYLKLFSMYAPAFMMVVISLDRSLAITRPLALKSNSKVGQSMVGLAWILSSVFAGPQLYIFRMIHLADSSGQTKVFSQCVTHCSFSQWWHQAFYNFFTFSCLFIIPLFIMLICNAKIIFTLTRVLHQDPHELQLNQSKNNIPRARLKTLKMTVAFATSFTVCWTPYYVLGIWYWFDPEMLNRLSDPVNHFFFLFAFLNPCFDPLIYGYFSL
Chain of Beta-2 adrenergic receptor (Homo sapiens) (P07550 whole entry, looked up): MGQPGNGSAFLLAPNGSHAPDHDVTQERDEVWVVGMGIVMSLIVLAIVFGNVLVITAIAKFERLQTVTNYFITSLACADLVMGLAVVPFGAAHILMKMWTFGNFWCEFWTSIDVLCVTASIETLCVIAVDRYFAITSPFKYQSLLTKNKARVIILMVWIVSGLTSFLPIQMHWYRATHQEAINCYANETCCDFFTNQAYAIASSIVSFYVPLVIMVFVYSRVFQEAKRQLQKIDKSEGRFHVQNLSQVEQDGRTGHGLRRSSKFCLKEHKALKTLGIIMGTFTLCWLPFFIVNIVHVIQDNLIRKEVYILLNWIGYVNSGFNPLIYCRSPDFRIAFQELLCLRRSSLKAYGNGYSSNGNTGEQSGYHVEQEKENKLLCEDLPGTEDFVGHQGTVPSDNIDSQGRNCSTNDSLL
Chain of Muscarinic acetylcholine receptor M1 (Homo sapiens) (P11229 whole entry, looked up): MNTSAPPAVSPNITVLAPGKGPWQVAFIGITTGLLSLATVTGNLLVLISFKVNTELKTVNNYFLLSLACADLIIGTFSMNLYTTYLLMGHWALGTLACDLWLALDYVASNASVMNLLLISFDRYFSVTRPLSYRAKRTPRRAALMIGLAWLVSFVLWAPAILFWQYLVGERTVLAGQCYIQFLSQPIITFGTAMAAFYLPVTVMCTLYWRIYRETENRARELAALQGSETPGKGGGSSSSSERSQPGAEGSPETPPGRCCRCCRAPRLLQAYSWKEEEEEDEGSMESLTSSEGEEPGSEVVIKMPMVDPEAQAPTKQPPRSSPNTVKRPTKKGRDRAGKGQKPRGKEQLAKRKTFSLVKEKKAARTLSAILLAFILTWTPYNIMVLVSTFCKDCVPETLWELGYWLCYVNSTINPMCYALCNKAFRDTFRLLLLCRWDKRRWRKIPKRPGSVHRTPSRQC

In the case of `O=C1c2ccccc2C(=O)c2cc(O)ccc21`, the Potency entry in [1], in assay [2], in [5], in assay [6], in [7] and in assay [8] was “inactive” in each case. For the same compound, the Potency result in assay [9], in [10], in assay [11], in assay [12], in [13] and in assay [14] was “inactive” throughout. The Potency result in assay [15], in assay [16] and in assay [17] was “inactive” in each case. The outcome in [3] and in [4] was inactive.
As to `OCC(CBr)(CBr)CBr`, the Potency entry in assay [1], in assay [2], in assay [5], in [6], in [7] and in [8] was “inactive” each time. Moreover, the Potency result in assay [9], in assay [10], in assay [18], in assay [19], in assay [11] and in [12] was “inactive” throughout. The Potency entry in [20], in [13], in [14], in [16] and in [17] was “inactive” each time. Also, the result in assay [3] and in assay [4] was inactive.
With `Cc1ccsc1C(=CCCN1CCC[C@@H](C(=O)O)C1)c1sccc1C`, the Potency entry in assay [1], in assay [2], in assay [5], in assay [6], in [7] and in [8] was “inactive” each time. For the same compound, the Potency entry in [9], in assay [18], in [11], in assay [12], in assay [14] and in [15] was “inactive” throughout. The Potency result in [16] and in assay [17] was “inactive” each time. In addition, the result in assay [3] and in assay [4] was inactive. In assay [10], the Potency is 0.5 µM (active).
`C[N+](C)(C)CC(O)CC(=O)[O-]` (stereo not drawn): the Potency entry in assay [1], in assay [2], in assay [5], in [6], in assay [7] and in [8] was “inactive” each time. Besides, the Potency entry in [9], in [10], in assay [20], in [13], in assay [14] and in assay [15] was “inactive” in each case. The Potency entry in assay [16] is “inactive”. Besides, the result in [3] and in [4] was inactive.
With `Cc1ccc(NC(N)=O)cc1`, the Potency entry in [1], in assay [2], in assay [5], in assay [6], in assay [7] and in [8] was “inactive” throughout. The Potency result in assay [9], in [10], in assay [18], in assay [19], in assay [11] and in assay [12] was “inactive” in each case. Further, the Potency result in assay [20], in assay [13], in assay [14], in assay [16] and in [17] was “inactive” each time. For the same compound, the outcome in [3] and in [4] was inactive.
`NCc1ccco1`: the Potency result in assay [1], in assay [2], in assay [5], in assay [6], in assay [7] and in assay [8] was “inactive” in each case. Also, the Potency entry in [9], in [10], in assay [18], in assay [19], in assay [11] and in assay [12] was “inactive” throughout. For the same compound, the Potency result in assay [13], in [14] and in assay [16] was “inactive” in each case. Also, the result in assay [3] and in assay [4] was inactive.
For `CC(=O)CC(C)C`, the Potency entry in assay [1], in assay [2], in assay [5], in [6], in [7] and in assay [8] was “inactive” throughout. In addition, the Potency entry in assay [9], in assay [10], in assay [19], in [12], in assay [20] and in [13] was “inactive” in each case. Besides, the Potency result in [14], in assay [15] and in assay [16] was “inactive” in each case. The result in assay [3] and in assay [4] was inactive.
Consider `CCC(=O)Oc1ccc2c(c1)CC[C@@H]1[C@@H]2CC[C@@]2(C)[C@H]1C[C@@H](OC(=O)CC)[C@@H]2OC(=O)CC`, for which the Potency result in assay [1], in assay [2], in assay [5], in assay [6], in assay [7] and in assay [8] was “inactive” throughout. Besides, the Potency entry in [9], in [10], in assay [18], in [19], in [11] and in assay [12] was “inactive” in each case. Further, the Potency result in [14], in [16] and in assay [17] was “inactive” throughout. Also, the result in assay [3] and in assay [4] was inactive.

Source of the values: PubChem BioAssay (Tox21).
